# Among all 340,000 compounds or so, about 1,000 (0.29%) were called active. No stated cut-off is given here; in the data, inconclusive means inhibition above about 27% without an active follow-up result; inactive means below that. The list is a sample of the results. Measured potencies and affinities stand elsewhere.
# Test: NS1A inhibition, H1N1 influenza, cell based functional assay (AID 504329)
# Settings: percent inhibition, at 12.5 µM, hits give high values
row,SMILES,inhibition
1,COc1ccc(NC(=O)COC(=O)c2ccc3ccccc3n2)cc1,-0.01% (inactive)
2,CCN(CC)c1ccc(NC(=O)COC(=O)c2ccc3ccccc3n2)cc1,17.3% (inactive)
3,O=C(Nc1ccn(CCCNCc2ccccc2)c(=O)n1)OCc1ccccc1,-1.35% (inactive)
4,CCN(CC)c1ccc(CN2CC=C(c3ccc(F)cc3)CC2)cc1,23.1% (inactive)
5,COc1cc(CN2CC=C(c3ccc(F)cc3)CC2)cc(OC)c1,-3.66% (inactive)
6,N[C@@H](Cc1ccc(O)cc1)c1nnc([C@H](CO)NC(=O)C2CCNCC2)o1,-21.5% (inactive)
7,COc1ccccc1C=NNC(=O)c1ccccc1OCCOc1ccccc1,-1.44% (inactive)
8,COc1ccc(CCc2nnc(N)s2)cc1OC,-1.61% (inactive)
9,CCOC(=O)c1cc(-c2ccc(Cl)s2)[nH]n1,0.06% (inactive)
10,NC(=O)C1CCN(/C=C2\C(=O)NC(=O)N(Cc3ccco3)C2=O)CC1,-5.38% (inactive)
11,CCN(CC)c1ccc(/C=C2/C(=O)NC(=O)N(Cc3ccco3)C2=O)cc1,7.25% (inactive)
12,Cn1cccc1/C=C1\C(=O)NC(=O)N(Cc2ccco2)C1=O,3.7% (inactive)
13,O=C1NC(=O)N(Cc2ccco2)C(=O)/C1=C/C=C/c1ccco1,-3.06% (inactive)
14,COC(=O)c1ccc(NC(=O)CNS(=O)(=O)c2cccs2)cc1,1.39% (inactive)
15,COc1ccc(C(=O)N/N=C/c2ccccn2)cc1OC,0.68% (inactive)
16,COc1cc(C(=O)N/N=C(\c2ccccc2)c2ccccn2)cc(OC)c1OC,8.37% (inactive)
17,COc1cc(NC(=O)c2ccccn2)cc(OC)c1OC,-8.83% (inactive)
18,COc1ccc(C(=O)N/N=C(\C)CC(=O)Nc2ccccn2)cc1OC,1.35% (inactive)
19,COc1ccc(NC(=S)N2CCN(Cc3ccccc3)CC2)c(OC)c1,-3.28% (inactive)
20,Fc1cccc(-c2oncc2-c2nnnn2-c2ccc(Cl)cc2)c1,12.9% (inactive)
21,CCOC(=O)c1ccc(NC(=O)CCNS(=O)(=O)c2cc(Br)cnc2N)cc1,1.26% (inactive)

row,SMILES,inhibition
1,O=C1C(Cl)=C(N2CCC(C(=O)O)CC2)C(=O)c2ccccc21,0.19% (inactive)
2,CN1CCN(C2=C(Cl)C(=O)c3ccccc3C2=O)CC1,-8.61% (inactive)
3,C[C@H](CO)N1C[C@H](C)[C@H](CN(C)Cc2ccccc2)Oc2c(NC(=O)Nc3ccc(F)cc3)cccc2C1=O,-3.95% (inactive)
4,Cc1ccc(C(=O)OCC(=O)c2ccc(Cl)s2)s1,1.17% (inactive)
5,CC1(C)CC(NC(=O)C23CCC(C)(C2Br)C3(C)C)CC(C)(C)N1 (stereo unspecified),-5.71% (inactive)
6,CCN1C(c2ccccc2)=C(c2ccccc2)S/C1=C\C=C1/SC(=S)N(C)C1=O,15.8% (inactive)
7,CCN1C(=O)/C(=C/C=C2/Sc3ccc4ccccc4c3N2CCO)SC1=S,-5.98% (inactive)
8,CCCCCC/C=C/c1ccc(OC)c([C@H]2[C@H]3C=CC[C@@H](C)[C@@H]3C(=O)N2Cc2ccccc2)c1,6.03% (inactive)
9,CCN1/C(=C/c2ccc3cc(C)ccc3[n+]2CC)Sc2cc(C)ccc21,19.4% (inactive)
10,CCN1/C(=C\c2ccc3ccccc3[n+]2CC)Sc2cc(C)ccc21,11.8% (inactive)
11,Cc1cc(C)nc(NS(=O)(=O)c2ccc(NS(=O)(=O)c3ccc(C#N)cc3)cc2)n1,-5.4% (inactive)
12,COC(=O)CNC(=O)CN(c1ccc(OC)cc1OC)S(=O)(=O)c1ccccc1,-1.66% (inactive)
13,Cc1cccc(NC(=O)Cn2c(O)c(N=NC(=O)c3ccncc3)c3ccccc32)c1,-15.6% (inactive)
14,CN1CCc2c(sc3c2C(=O)NC(c2cccs2)N3)C1 (stereo unspecified),1.19% (inactive)
15,O=C1NC(c2ccncc2)Nc2sc3c(c21)CCCC3 (stereo unspecified),2.95% (inactive)
16,CN1CCc2c(sc3c2C(=O)NC(c2ccccc2)N3)C1 (stereo unspecified),-3.09% (inactive)
17,O=C1NC(c2cccs2)Nc2sc3c(c21)CCCC3 (stereo unspecified),3.69% (inactive)
18,CCN1C(=O)/C(=C2\SC(N3CCCCC3)=NC2=O)c2ccccc21,14.1% (inactive)
19,CCN1C(=O)/C(=C2\SC(N3CCOCC3)=NC2=O)c2ccccc21,23.1% (inactive)
20,CCCCN1C(=O)/C(=C2\SC(N3CCOCC3)=NC2=O)c2ccccc21,8.19% (inactive)
21,CN1C(=O)/C(=C2\SC(N3CCCCCC3)=NC2=O)c2ccccc21,20.3% (inactive)

row,SMILES,inhibition
1,COC(=O)c1sccc1NC(=O)c1ccc(Br)o1,3.08% (inactive)
2,Cc1nc2ccccc2c(=O)n1NC(=O)c1cc(Br)ccc1Cl,3.26% (inactive)
3,CCOC(=O)c1c(NC(=O)CNCCO)sc(C)c1C,-0.57% (inactive)
4,CN(CCCNC(=O)c1cc2c(=O)[nH]c3ccccc3c2n1C)Cc1ccccc1,-0.58% (inactive)
5,CCN1CCN(C(=O)c2cc(-c3ccc(Cl)s3)nc3ccccc23)CC1,-3.92% (inactive)
6,COc1cc(C(=O)OCC(=O)NC(=O)c2cccn2C)ccc1OC(F)F,5.75% (inactive)
7,COc1ccc(Oc2ccccc2/C=N/O)cc1,-9.31% (inactive)
8,COc1ccc2nc(-c3ccccn3)[nH]c2c1,-6.69% (inactive)
9,CC(C)(C)c1cc(=O)[nH]c(SCc2ccccc2)n1,-17.8% (inactive)
10,Cn1nc(C(F)(F)F)c(CO)c1Sc1ccc(F)cc1,5.51% (inactive)
11,CC[n+]1c(SC)ccc2cc(OC)ccc21,-5.15% (inactive)
12,CC[n+]1c(/C=C/c2ccc(OC(C)=O)c(OC)c2)ccc2ccccc21,18.9% (inactive)
13,CN(CCCS(=O)(=O)[O-])c1ccc(/C=C/c2ccc3ccccc3[n+]2C)cc1,-6.52% (inactive)
14,CC[n+]1cc(C)ccc1/C=C/c1ccc(N(C)C)cc1,-3.01% (inactive)
15,CC[n+]1c(/C=C/c2ccc(OC)c(OC)c2)ccc2ccccc21,3.91% (inactive)
16,CN(C)c1ccc(/C=C/c2ccc3ccccc3n2)cc1,-37.5% (inactive)
17,C[n+]1c(/C=C/c2ccc3c(c2)OCO3)ccc2ccccc21,8.1% (inactive)
18,CN(C)c1ccc(/C=C/c2nc3ccccc3c(=O)[nH]2)cc1,-10.6% (inactive)
19,O=C(Nc1nc2ccccc2[nH]1)NC1CCCCC1,-9.13% (inactive)
